This passage reports inhibition results from PubChem BioAssay AID588391 (Broad Institute, 2011).

Molecules are shown by their SMILES. In all, about 350,000 compounds went through this assay and about 180 (0.051%) were called active.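 The calls were made as follows: active = mean inhibition across replicates of 30% or more, whatever share of single replicates reach that level; inconclusive = mean inhibition below 30% while every single replicate reaches 30%; inactive = the rest.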 Only a selection was taken, and actives are over-represented in it overall.

This experiment deals with Protein disulfide-isomerase (Homo sapiens) (UniProt P07237). The experiment in a line: inhibitors of human PDI, primary screen, biochemical, turbidity, single point, plate reader (AID 588391).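 Also: absorbance from insulin aggregation driven by PDI reduction with DTT.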 The note with it: PDI insulin aggregation turbidity, A650, 90 min; at 10 µM; stronger effect = higher value.
Sequence of Protein disulfide-isomerase (Homo sapiens) (P07237 whole entry, looked up): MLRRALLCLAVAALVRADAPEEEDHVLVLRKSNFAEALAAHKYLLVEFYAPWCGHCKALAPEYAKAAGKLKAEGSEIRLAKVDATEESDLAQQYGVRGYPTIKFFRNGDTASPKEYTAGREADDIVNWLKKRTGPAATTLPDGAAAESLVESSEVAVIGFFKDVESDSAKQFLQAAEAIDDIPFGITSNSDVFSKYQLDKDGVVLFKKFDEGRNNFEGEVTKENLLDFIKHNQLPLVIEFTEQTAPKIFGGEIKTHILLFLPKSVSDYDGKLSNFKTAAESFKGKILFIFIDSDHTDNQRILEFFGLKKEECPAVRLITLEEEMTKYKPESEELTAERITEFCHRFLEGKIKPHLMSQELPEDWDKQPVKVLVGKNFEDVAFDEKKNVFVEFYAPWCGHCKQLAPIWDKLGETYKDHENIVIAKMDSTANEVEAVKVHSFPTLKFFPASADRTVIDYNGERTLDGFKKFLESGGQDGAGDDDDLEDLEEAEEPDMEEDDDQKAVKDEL
As to `CN(C)c1ccc(/C=C/C(=O)c2ccc(O)cc2)cc1[N+](=O)[O-]`, the inhibition (in general, the drop in the measured response relative to a control, in per cent) was 62.9% (active).
The same measure for `O=C(CCc1n[nH]c(=O)[nH]c1=O)N/N=C/c1ccc(Br)o1`: 2.19% (inactive); for `COc1ccc(C(C)(O)c2nc(-c3cc(F)cc(F)c3)cs2)cc1` (stereo not drawn): -18.6% (inactive).
For the molecule `COc1cc(F)ccc1-c1cc(C(=O)NCC2CCCCC2)[nH]n1`, the inhibition is 25% (inactive).
The same measure for `O=C(O)c1ccccc1-c1cccc2nncn12`: 9.27% (inactive); for `CCCC(=O)N1CCC1(C)C(=O)Nc1ccc(-n2cncn2)cc1` (stereo not drawn): 4.25% (inactive).
As for `COc1ccc(S(=O)(=O)NC(=O)C2(C)CCN2C(=O)c2ccccc2CCc2ccccc2)cc1` (stereo not drawn), the figure is -21.5% (inactive).
As for `CC(C)(C)c1ccc(/C=C2\SC(=O)N=C2N)cc1`, the figure is 7.63% (inactive); as for `OC[C@@H]1CN(Cc2ccc(-c3ccccc3)cc2)C[C@H](n2cnc3c(NC4CCCC4)ncnc32)O1`, -2.96% (inactive); as for `COc1ccc(-c2ccc(C(=O)NCCN3CCOCC3)c3occc23)c(C)c1`, 0.104% (inactive).
Consider `O=C(NC(c1ccc(-c2ccccc2)cc1)c1cnccn1)C1CCN(CCOc2ccc(Cl)cc2Cl)CC1` (stereo not drawn), for which the inhibition is 4.84% (inactive).
The same measure for `O=C(/C=C/c1ccc(Cl)cc1)N1CCN(c2ccccc2[N+](=O)[O-])CC1`: -3.05% (inactive); for `CC(C)Oc1cc(F)ccc1-c1cc(C(=O)Nc2ccc(F)cc2)[nH]n1`: 10.8% (inactive).
With `CCc1nc2ccc(C(=O)Nc3cccc(OC)c3)cn2c1N(CCC(C)C)CCN(C)C`, the inhibition is 7.59% (inactive).
As for `Cc1nc2c(OCc3ccc(Cl)cc3Cl)cccn2c1N(C)CC1CC1`, the figure is -3.07% (inactive); as for `CC1(C(=O)NCc2cccc3ccccc23)CCN1Cc1ccc(-c2ccccc2)o1` (stereo not drawn), -7.12% (inactive); as for `COc1cccc(CNc2nc(NCc3cccs3)nc3ccsc23)c1`, -1.8% (inactive).
As for `CCOC(=O)c1ccc(-c2ccc3ncnc(N(C)Cc4sccc4C)c3c2)o1`, the figure is -3.79% (inactive); as for `CC(=O)c1cccc(-c2cnc3c(NC=O)cc(-c4ccccc4Oc4ccccc4)cn23)c1`, -15.6% (inactive); as for `OCCN1CCN(c2ncnc3c2ncn3[C@H]2CN(Cc3ccco3)C[C@@H](CO)O2)CC1`, -4.02% (inactive).
As for `COc1ccc(-c2cc3nc(NCCOc4ccccc4)ccn3n2)cc1`, the figure is 8.41% (inactive).
With `COc1ccc(-c2coc3c(C(=O)NC(C)C)cccc23)c(C)c1`, the inhibition was -1.08% (inactive).
The same measure for `CC1(C(=O)Nc2cccc3c2CCCC3)CCN1C(=O)CCc1ccc(Cl)cc1Cl` (stereo not drawn): -3.08% (inactive).
For `Cc1cc(C)n2nc(SCC(N)=O)nc2n1`, the inhibition is -1.27% (inactive).
The same measure for `O=C(Nc1ccc(Cl)c(C(F)(F)F)c1)C1Cc2c(-c3ccccc3Oc3ccccc3)ccnc2O1` (stereo not drawn): -5.07% (inactive); for `CC(=O)Nc1cccc(-c2cc(NC(C)=O)c3ncc(-c4ccccc4)n3c2)c1`: 0.99% (inactive); for `CC1(C(=O)Nc2cccc(Oc3ccccc3)c2)CCN1Cc1ccccc1Cl` (stereo not drawn): 8.27% (inactive).
As for `CCOc1ccc(Cl)cc1-c1cc(C(=O)NCc2cccs2)[nH]n1`, the figure is 5.86% (inactive); as for `COc1cncc(-c2cnc3sc(NCCc4ccccn4)nn23)c1`, -1.86% (inactive).
As for `CCc1nc2ccc(C(=O)NCc3ccc(OC)cc3)cn2c1N(CC)Cc1cccc(Br)c1`, the figure is 19.2% (inactive); as for `CCNC(=O)C1(C)CCN(Cc2ccc(C(=O)OCC)o2)C1` (stereo not drawn), 8.45% (inactive); as for `O=C(NCc1cccc(C(F)(F)F)c1)c1ccc2sc(COCCO)nc2c1`, -1.75% (inactive).
Consider `O=C(c1cc(C2CCCCN2S(=O)(=O)c2ccccc2)on1)N1CCOCC1` (stereo not drawn), for which the inhibition was -7.54% (inactive).
The same measure for `COc1ccccc1CNC(=O)c1cc(-c2cc(Cl)ccc2C)n[nH]1`: -1.01% (inactive); for `COc1ccc(OC)c(NC(=O)C2(C)CCN2C(=O)Cc2ccccc2)c1` (stereo not drawn): 0.456% (inactive); for `CCc1nc2ccc(C(=O)NC3CCN(Cc4ccccc4)CC3)cn2c1N(CC)CCOC`: -3.56% (inactive).
Turning to `CCc1nc2ccc(C(=O)Nc3cc(-c4ccccc4)ccc3OC)cn2c1N(CC)CC(=O)N(C)C`, the inhibition is -5.43% (inactive).
As for `CC1(C(=O)NS(=O)(=O)c2cccc(OC(F)F)c2)CCN1C(=O)C1CC1` (stereo not drawn), the figure is -4.8% (inactive).
The same measure for `CCOC(=O)c1c(CN2CCOCC2)n(-c2ccccc2)c2ccc(O)cc12`: 27.2% (inactive).
As for `CC(C)Cn1cc(-c2cncc3nccn23)cn1`, the figure is -0.067% (inactive); as for `CCOC(=O)c1c(-c2ccccc2)oc2cc(Br)c(O)c(C=O)c12`, 6.15% (inactive); as for `COCOc1cccc(CN2CCC(C)(Oc3ccc(SC)cc3)C2)c1` (stereo not drawn), -14.7% (inactive).
As for `CCCOc1ccc(F)cc1-c1cc(C(=O)Nc2ccc(F)cc2)[nH]n1`, the inhibition is 5.38% (inactive).
On to `COc1ccc(CNC(=O)c2ccc(-c3cccnc3)c3ccoc23)cc1OC`, for which the inhibition was -14.5% (inactive).
The same measure for `CC(=O)Nc1ccc(-c2ccnc3c2CC(C(=O)NC(C)C)O3)cc1` (stereo not drawn): -7.94% (inactive); for `O=C(NCc1ccc(F)cc1)c1cc(C2CCCCN2C(=O)c2ccccn2)on1` (stereo not drawn): -12% (inactive).
As for `Cc1ccc(C(NC(=O)C2CCN(CCOc3ccc(Cl)cc3Cl)CC2)c2ccccn2)cc1` (stereo not drawn), the inhibition was 2.42% (inactive).
The same measure for `CC(C)Oc1ccc(CN2CCC2(C)C(=O)NCc2ccc(C(F)(F)F)cc2)cc1` (stereo not drawn): 4.17% (inactive); for `CCNC(=O)C1CCCN(C(=O)c2cc(F)ccc2C)CC1` (stereo not drawn): -2.55% (inactive); for `CCCS(=O)(=O)NC(=O)C1(C)CCN(C(=O)c2sccc2C)C1` (stereo not drawn): 4.32% (inactive).
As for `CCOC(=O)c1c(-c2ccccc2)oc2cc(Br)c(O)cc12`, the figure is 36.3% (active); as for `CC(C)NC(=O)C1(C)CCCCCN1C(=O)c1ccc(-c2ccccc2)cc1` (stereo not drawn), 0.373% (inactive).
For the molecule `CC(=O)Nc1cc(-c2ccccc2F)cn2c(-c3cccc(C(F)(F)F)c3)cnc12`, the inhibition was 0.488% (inactive).
The same measure for `COc1ccc(C(C)(NC(C)=O)c2nc(-c3ccc(S(C)(=O)=O)cc3)cs2)cc1` (stereo not drawn): 4.43% (inactive).
As for `CC(=O)Nc1ccc(CNc2nc(NCCN(C)C)nc3cc(-c4ccccc4)sc23)cc1`, the figure is -1.45% (inactive).
The same measure for `CC1(C(=O)NCc2ccc3c(c2)OCO3)CCN1C(=O)Cc1cccs1` (stereo not drawn): -7.14% (inactive); for `CC1(C(=O)NS(=O)(=O)c2cccc(F)c2)CCN1C(=O)Cc1cc(F)ccc1F` (stereo not drawn): 9.62% (inactive).
Turning to `CCCNC(=O)C1(C)CCCN(C(=O)c2oc3ccccc3c2C)C1` (stereo not drawn), the inhibition is 10.4% (inactive).
The same measure for `O=C(CSc1nc2cccc(F)c2c(=O)n1-c1ccccc1)Nc1ccc2c(c1)CCC2`: -4.77% (inactive).
The same measure for `COc1cccc(C(O)c2ncc(-c3ccc4ccccc4c3)[nH]2)c1` (stereo not drawn): 7.38% (inactive); for `COc1cccc(-c2ccc3c(c2)N(Cc2ccccc2OC)C(=O)C(C)S3)c1` (stereo not drawn): 0.226% (inactive); for `COc1ccc(C(=O)N2CCCCC2c2cc(C(=O)Nc3ccccc3)no2)cc1` (stereo not drawn): -4.91% (inactive).
Take `CCCNC(=O)C1(C)CCN(C(=O)c2ccccc2OC(F)(F)F)C1` (stereo not drawn): the inhibition is 12.9% (inactive).
The same measure for `OC(c1ccc(F)cc1)c1ncc(-c2cccc(C(F)(F)F)c2)[nH]1` (stereo not drawn): -1.07% (inactive).
As for `COc1ccc(S(=O)(=O)N2CCCCC2c2cc(C(=O)NCc3ccc(F)cc3)no2)cc1` (stereo not drawn), the figure is -0.518% (inactive).
As for `CC(O)(c1cccc(F)c1)c1nc(-c2ccc3c(c2)OCO3)cs1` (stereo not drawn), the figure is 0.825% (inactive).
For `CCCNC(=O)c1cc(C2CCCCN2S(=O)(=O)c2cn(C)cn2)on1` (stereo not drawn), the inhibition is -5.28% (inactive).
The same measure for `CNc1cnc(-c2cc(OC)c(OC)c(OC)c2)cn1`: -1.94% (inactive); for `CC(=O)Nc1cccc(-c2cc3nc(NCc4cccnc4)n(C)c(=O)c3s2)c1`: -1.23% (inactive).
As for `CSc1ccc(CNC(=O)C2(C)CCCN2C)cc1` (stereo not drawn), the figure is -9.77% (inactive); as for `CCCC(=O)N1CCC1(C)C(=O)NS(=O)(=O)c1ccc(Cl)cc1` (stereo not drawn), 9.48% (inactive).
As for `O=C(NCc1cccnc1)c1ccc2nc([C@@H]3O[C@H](CO)[C@H](O)[C@H](O)[C@H]3O)[nH]c2c1`, the figure is -7.99% (inactive).
Turning to `CC1(Cc2ccccc2C#N)C(=O)Nc2ccc(-c3ccc4[nH]ccc4c3)cc21` (stereo not drawn), the inhibition was 7.54% (inactive).
The same measure for `COc1cccc(-c2cc3nc(NCCOc4ccccc4Cl)n(C)c(=O)c3s2)c1`: -11.2% (inactive); for `CC(C)Nc1nc(NCCOc2ccccc2Cl)c2sccc2n1`: 0.492% (inactive).
The same measure for `COCCNC(=O)C1(C)CCCN(Cc2cccc(F)c2)C1` (stereo not drawn): 1.38% (inactive).
Consider `CCCCN(C=O)c1c(CC)nc2c(OCCC3CCCCC3)cccn12`, for which the inhibition is -6.94% (inactive).
As for `Cc1nc2c(OCc3cccc(Cl)c3)cccn2c1N(C)CC1CC1`, the figure is 4.97% (inactive); as for `CS(=O)(=O)/C(C#N)=C/c1cccn1S(=O)(=O)c1ccc([N+](=O)[O-])cc1`, 6.24% (inactive); as for `O=C(CCC(=O)N/N=C/c1ccc(Br)o1)N/N=C/c1ccc(Br)o1`, -7.35% (inactive).
For `Cc1cccc(C)c1Cn1c(C)c(C(=O)NCc2cccc(Cl)c2)sc1=O`, the inhibition was 12.4% (inactive).
The same measure for `CCOc1cc(N2CCOCC2)c(OCC)cc1NC(=O)c1ccc(C)s1`: -4.12% (inactive); for `COc1ccc(-c2cc(NC=O)c3ncc(-c4cc(OC)c(OC)c(OC)c4)n3c2)c(OC)c1`: 2.23% (inactive).
Turning to `CCN(CC)c1ncnc2c1ncn2[C@H]1CN(Cc2cccs2)C[C@@H](CO)O1`, the inhibition was 5.5% (inactive).
As for `CCOCCC(=O)Nc1ccc2c(c1)c(=O)n(C)n2-c1ccc2ccccc2c1`, the figure is -6.74% (inactive).
As for `CC(=O)NN=C(C)c1ccc(NC(=O)C2CC2)cc1`, the figure is 11.5% (inactive); as for `CCc1nc2ccc(C(=O)N(C)CCN(C)C)cn2c1N(CC)CCOC`, 12.7% (inactive).
The same measure for `NC(Cc1ccc(F)cc1)c1csc(Nc2nncc3ccccc23)n1` (stereo not drawn): -3.01% (inactive).
